Experimental data reported in the supplement of paper PMC10338343.
± gives the standard deviation.

What was measured:
[1] = tested on: MILI (PIWIL2) piRISC loaded with L1MC piRNA (26 nt); experiment: pre-steady-state target cleavage rate (min^-1); guide: L1MC piRNA 5'p-UAACUAAAUACUAUGCAAGCUGUAGG; higher = faster piRNA-guided slicing of the target
Procedure, shortened: (§1)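 The pre-steady-state cleavage rate came from a burst-and-steady-state fit to pooled data from three Cleave-'n-Seq trials, in which uncleaved targets were sequenced and normalised to depth and to weakly complementary targets. Each reaction held 0.1 nM transcribed, DNA-blocked target RNA library and 1 nM active affinity-purified piRISC carrying one synthetic guide, with or without 500 nM GTSF1 partner protein, in HEPES–potassium acetate buffer at 33 °C for 0–8 or 0–960 min. k3 was capped at 0.0001 min^-1.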

[2] = tested on: EfPiwi piRISC loaded with L1MC piRNA (26 nt); experiment: pre-steady-state target cleavage rate (min^-1); auxiliary factor: 500 nM Ephydatia muelleri Gtsf1; guide: L1MC piRNA 5'p-UAACUAAAUACUAUGCAAGCUGUAGG; MIWI and MILI are mouse PIWI proteins and EfPiwi is from a freshwater sponge; tags in brackets are library labels; higher = faster piRNA-guided slicing of the target
Procedure, shortened: as §1

[3] = auxiliary factor: 500 nM mouse GTSF1
[4] = auxiliary factor: none (no GTSF1)

Sequence	pre-steady-state target cleavage rate [1, 3]	pre-steady-state target cleavage rate [2]	pre-steady-state target cleavage rate [1, 4]
UCCUGGUACAGCUUGCAUAGUAUUAAGUAA	0.128 ± 0.035	0.0031 ± 0.0028	
UCCUGCUACAGCAUGCAUAGUAUUUAGAAA	0.188 ± 0.041	0.00416 ± 0.0014	
UCCUGCUACAGCUUGCAUAGAAUAUAGUUA	0.0873 ± 0.021	0.00332 ± 0.0022	
UCCUGGAUGAGCUUGCAUAGUAUUUAAUUA	0.0516 ± 0.014	0.00294 ± 0.0025	
UCCUGGAUGAGCUUGCAUAGUAUUUAGUCA	0.172 ± 0.015	0.00793 ± 0.0032	
UCCUGGAACAGCUUGCCAUAGUAUUUAGUUA	0.163 ± 0.018	0.0042 ± 0.0019	
UCCUGGAUGAGCUAGCAUAGAAUUUAGUUA	0.0337 ± 0.011	0.00286 ± 0.0026	
UCCUCCUACAGCUUGCAUAGAAUUUAGUAA	0.148 ± 0.035	0.00443 ± 0.0022	
UCCUGCUACAGCUUGCAAAGUAUUUAGAUA	0.0895 ± 0.012	0.00421 ± 0.0024	
UCCUGGUACAGCUUGCAAAGUAUUUAGAUA	0.118 ± 0.021	0.00431 ± 0.0026	
UCCUCCAACAGCUUGCAUAGUAUUUUGUUA	0.108 ± 0.019	0.00594 ± 0.0025	
UCCUGGAUGAGCUUGCAUACUAUUUAGUAA	0.00877 ± 0.0036	0.00227 ± 0.0018	
UCCUGCUACUCCUUGCAUAGUAUUUACAAA	0.0669 ± 0.016	0.00249 ± 0.0023	
UCCUGGUACAGCUUGCAUAGUAUUUAGGUA	0.0562 ± 0.015	0.00463 ± 0.0022	
UCCUGCAUCAGCUUGCAUAGUAUUUAGAAA	0.127 ± 0.022	0.00393 ± 0.0017	
UCCUGGAACAGCUUGCUUAGUAUUAAGUUA	0.179 ± 0.026	0.00237 ± 0.002	
UCCUGGAUGUCGAAGGAAAGUAUUUAGUUA		< 0.0001	< 0.0001
UCCUGCUACAGCAUGCAUAGUAUUUACUUA	0.261 ± 0.041	0.0037 ± 0.0024	
UCCUGGAACAGCUUGCAUAGUAAUUAGAAA	0.0609 ± 0.018	0.00338 ± 0.0026	
UCCUGGAUGAGCUUGCAUAGUAUUUACUAA	0.00674 ± 0.0044	0.00198 ± 0.002	
UCCUGCAUCAGCUUGCAUAGUAUUUUCAAA	0.118 ± 0.029	0.00236 ± 0.0016	
UCCUCCUACAGCUUGCAUAGUAUAAAGAAA	0.0951 ± 0.023	0.00289 ± 0.0018	
UCCUGGUACAGCUUGCACUAGUAUUUAGUUA	0.109 ± 0.027	0.00323 ± 0.0029	
UCCUGGAUCAGCUUGCAUAGUAUUUAGUCUA	0.0918 ± 0.025	0.00289 ± 0.0027	

Sequence	pre-steady-state target cleavage rate [1, 3]	pre-steady-state target cleavage rate [2]	pre-steady-state target cleavage rate [1, 4]
UCCUGGUACAGCUUGCAUAGUAAUUUGUUA	0.18 ± 0.05	0.00282 ± 0.0025	
UCCUGGUACAGCUUGCAAAGUAUUUAGAAA	0.0181 ± 0.0094	0.00656 ± 0.0038	
UCCUCCUUGAGCUUGCAUAGUAUUUAGAAA	0.145 ± 0.025	0.00549 ± 0.0018	
UCCUGCUACAGCUUGCAUAGUAUUUUGUAA	0.107 ± 0.032	0.00356 ± 0.0022	
UCCUGCUACAGCUUGCAUAGUAUAUAGAAA	0.0314 ± 0.01	0.00298 ± 0.0025	
UCCUCCUACACCUUGCAUAGUAUUUAGAAA	0.226 ± 0.05	0.00377 ± 0.0021	
UCCUCCUUGUGCUUGCAUAGUAUUUAGAAA	0.0325 ± 0.0085	0.00387 ± 0.0022	
UCCUGGAUGUGCUUGCAUAGUAUUGAGUUA	0.0612 ± 0.019	0.00273 ± 0.0022	
UCCUGGAACAGCUAGCAUAGUAUUUAGAUA	0.118 ± 0.02	0.0041 ± 0.0023	
UCCUGGAACACCUUGCAUAGUAUUUUGUUA	0.14 ± 0.035	0.00343 ± 0.0029	
UCCUGGAUGAGCUUCCAUAGUAUUUAGUAA	0.0143 ± 0.0073	0.00253 ± 0.0019	
UCCUCGAUCAGCUUGCAUAGUAUUUACAAA	0.135 ± 0.026	0.00554 ± 0.003	
UCCUGGAACAGCUUGCAUAGUAUUAAGAUA	0.0769 ± 0.019	0.00257 ± 0.0022	
UCCUGGUACAGCAUGCAUAGUAUUUAGAAA	0.0581 ± 0.015	0.00215 ± 0.002	
UCCUGGAACAGCUUGCAUAGUAUUUAUGUUA	0.127 ± 0.018	0.0035 ± 0.002	
UCCUGGUACAGCUUGCAUAGUAAUUAGAUA		0.00477 ± 0.0031	0.00338 ± 0.0033
UCCUGCUACAGCUUGCAUAGUAUUUACUAA	0.112 ± 0.024	0.0025 ± 0.0024	
UCCUGCUACAGCUUGCAUAGUAUUAACAAA	0.0401 ± 0.011	0.00321 ± 0.0023	
UCCUGCUACAGCUUGCAUAGUAUUUGUUA	0.124 ± 0.028	0.00505 ± 0.002	
UCCUGCUACAGCUUGCAUAGUAAUAAGUUA	0.238 ± 0.03	0.0044 ± 0.002	
UCCUCCUACAGCAUGCAUAGUAUUUACAAA	0.205 ± 0.037	0.00397 ± 0.0026	
UCCUGGAUGAGCUAGCAUAGUAUUUAGAUA	0.168 ± 0.028	0.00406 ± 0.002	
UCCUCCUACAGCUUCGAUAGUAUUUAGUAA	0.217 ± 0.02	0.00413 ± 0.0021	
UCCUGGAACAGCUUCCAUAGUAUUUAGUUA	0.0612 ± 0.017	0.00225 ± 0.0021	

Sequence	pre-steady-state target cleavage rate [1, 3]	pre-steady-state target cleavage rate [2]	pre-steady-state target cleavage rate [1, 4]
UCCUGGAACAGCUUGCAUAGUAUAAUGUUA	0.0834 ± 0.018	0.00416 ± 0.0026	
UCCUGGAUGUGCUUGCAUAGUAUUCAGUUA	0.0572 ± 0.015	0.00279 ± 0.0024	
UCCUCCUACAGCUUGCAAAGUAUUUAGAUA	0.0875 ± 0.015	0.00419 ± 0.0024	
UCCUCCUACACGUUGCAUAGUAUUUAGAAA	0.161 ± 0.029	0.00396 ± 0.003	
UCCUCGAUCAGCUUGCAUAGUAUUUAGAAA	0.115 ± 0.02	0.00579 ± 0.0018	
UCCUCCUAGAGCUUGCAUAGUUUUUAGUUA	0.0719 ± 0.011	0.00428 ± 0.0017	
UCCUCCUACAGCUUGCAUAGUAUUUUGAUA	0.112 ± 0.024	0.0044 ± 0.0029	
UCCUCCUACAGCUUGCAUAGAAUUUACAAA	0.0431 ± 0.015	0.00295 ± 0.0029	
UCCUGGAUCAGCAUGCAUAGUAUUUAGAUA	0.149 ± 0.017	0.0044 ± 0.0024	
UCCUGCUAGAGCUUGCAUAGUAUUUUCAAA	0.0124 ± 0.0058	0.00315 ± 0.0025	
UCCUGGAACAGCUUGGAUAGUUUUUAGUUA	0.0453 ± 0.0097	0.00298 ± 0.0022	
UCCUGGAUGUGCUUCCAUAGUAUUUAGUAA	0.0304 ± 0.012	0.00486 ± 0.003	
UCCUCCUACACCUUGCAUAGUAUUAAGUUA	0.178 ± 0.036	0.00451 ± 0.0025	
UCCUCGUACAGCUUGCAUAGUAUUUACAAA	0.105 ± 0.025	0.00271 ± 0.0024	
UCCUCCUACAGCUUGCAUAGUAUUAUGAAA	0.115 ± 0.029	0.00358 ± 0.0025	
UCCUGCAACAGCUUGCAUAGUAUUUAGAUA	0.125 ± 0.024	0.00372 ± 0.002	
UCCUGCUACACCUUCCAUAGUAUUUAGUUA	0.0271 ± 0.013	0.00334 ± 0.0022	
UCCUGGAUCAGCAUGCAUAGUAUUUACAAA	0.0991 ± 0.019	0.00615 ± 0.0038	
UCCUGGAUGAGCUUGCAAAGUAUUUAGAAA	0.0447 ± 0.013	0.00395 ± 0.0031	
UCCUGGAACAGCUUGCAUAGUAUAUUGUUA	0.153 ± 0.029	0.00533 ± 0.0022	
UCCUGGAACAGCUUGCUUAGUAUUUAGAUA	0.176 ± 0.017	0.00448 ± 0.0027	
UCCUGGAAGAGCUUGCAUAGUAUUUAGAAA	0.109 ± 0.025	0.00533 ± 0.002	
UCCUCCUACAGCUUGCAUAGUAUUUAGUGA	0.186 ± 0.034	0.00553 ± 0.0017	
